Experimental data: PubChem BioAssay AID720517 (National Center for Advancing Translational Sciences (NCATS), 2013)
Records with an inconclusive call do not appear. A number with no mark means an inactive call. Calls come from the whole dose curve; as a rule, active = well fitted activation curve with a large enough effect; inconclusive = small, poorly fitted or top-dose-only effect; inactive = flat fitted curve, though single readings scatter.

assay: qHTS for Inhibitors of Cell Surface uPA Generation: FP59 Counterscreen for Cherry-picked Compounds; settings: FP59 anthrax toxin cytotoxicity counterscreen, cells; series mostly up to 115 µM; activity (protection from FP59): at the top concentration; note: 0% is about no effect

Structure (SMILES)	activity (protection from FP59)
CC(C)OC(=O)c1ccc(N2CCN(c3ccccc3F)CC2)nc1	-1.46%
COc1cccc(NC(=S)NCc2ccc3c(c2)cc(C)n3C)c1	-0.806%
Cc1ccc(C)c(S(=O)(=O)Nc2ccccc2C(=O)Nc2cc(C)on2)c1	-0.926%
CCOC(=O)c1c(NC(=S)NC)sc2c1CCCC2	0.404%
Cc1ccc(Cl)cc1NC(=O)c1ccccc1OCC(=O)N1CCOCC1	-0.889%
Cc1cc(=O)[nH]c2c(C)cc(S(=O)(=O)Nc3ccc(O)cc3)cc12	1.18%
COC(=O)C1=CN(Cc2ccc(F)cc2)C=C(C(=O)OC)C1c1ccc(O)c(OC)c1	0.908%
CC1(c2cccc([N+](=O)[O-])c2)CC(C)(C)N(C(=O)c2ccccc2)c2ccccc21 (centres undefined)	3.03%
COc1cc(NS(=O)(=O)c2ccc(NC(=S)NC(=O)COc3ccccc3OC)cc2)nc(OC)n1	0.183%
C=CCOC(=O)C1=C[C@@H](c2coc3ccccc3c2=O)C[C@@H](OCc2ccc(CO)cc2)O1	-0.924%
COCCOC(=O)C1=C(C)NC(=O)NC1c1cccc2ccccc12 (centres undefined)	-1.34%
CCCN1CCN(CC(=O)Nc2nncs2)CC1	-1.28%
COc1ccc(C2=Nc3ccccc3C2(O)CCN2C(=O)c3ccccc3C2=O)cc1 (centres undefined)	-1.54%
O=C(NNC(=O)c1ncc(Cl)c(Cl)c1Cl)c1ccc(F)cc1	0.837%
Cc1cc(C)cc(NC(=O)COC(=O)CCn2c(C)csc2=O)c1	-1.32%
COC(/C=C/Nc1ccc(Cl)cc1)=C(C#N)C#N	-1.39%
CC1Cc2nc(SCC(=O)Nc3ccc4c(c3)OCO4)n(-c3ccc(F)cc3)c(=O)c2S1 (centres undefined)	-1.41%
CN1CCN(c2ccc(S(=O)(=O)N3CCOCC3)cc2NC(=O)CSCc2ccccc2)CC1	1.22%
COc1cc(CN2CCN(c3ncccn3)CC2)cc(OC)c1	-1.39%
COc1cc2c(cc1OC)CN(C(=O)c1ccc(-c3ccccc3)cc1)CC2	1.17%

Structure (SMILES)	activity (protection from FP59)
CC(=O)NS(=O)(=O)c1ccc(NC(=O)c2cccc(OCc3c(C)noc3C)c2)cc1	-1.47%
CN(CCCNC(=O)Cn1cccc1C(=O)c1ccccc1)C1CCCCC1	-1.16%
CCCCN(CC)CCNC(=O)c1cc2cc3ccc(Cl)cc3nc2o1	-1.38%
CCC(C)NC(=O)c1ccc2nc(-c3ccc(OC)c(OC)c3)c(-c3ccc(OC)c(OC)c3)nc2c1 (centres undefined)	-1.24%
NC(=O)c1ccc(NC(=O)CN2CCN(S(=O)(=O)c3ccc4ccccc4c3)CC2)cc1	0.185%
O=C(NCc1ccccn1)C1CCN(C(=O)c2cc3sccc3n2Cc2ccc(F)cc2)CC1	-1.21%
Cc1ccc(C(O)(COC(=O)C(C)C)COC(=O)C(C)C)c(O)c1	-0.296%
CC1CS(=O)(=O)CCN1N=Cc1ccc([N+](=O)[O-])o1 (centres undefined)	2.87%
Cn1nc(C(C)(C)C)c([N+](=O)[O-])c1C(=O)N1CCOCC1	-1.4%
CN1CCN(C2=Nc3ccccc3Oc3ccc(Cl)cc32)CC1	-1.01%
COCCOc1ccc(C(F)(F)F)cc1NC(=O)COC(=O)Cc1c[nH]c2ccccc12	-1.38%
COc1ccc(CCNC(=O)CSc2nc(N)c3c(C)c(C)oc3n2)cc1OC	-1.33%
Cc1ccccc1N1C(=O)C(Cc2ccc(F)cc2)S/C1=C(\C#N)C(N)=O (centres undefined)	-1.54%
COC(=O)CCSCC(=O)N1N=C(c2ccc(OC)cc2)CC1c1cccc(OC)c1OC (centres undefined)	-1.4%
O=C(O)c1cc(N=Nc2c(O)[nH]c3ccc([N+](=O)[O-])cc23)ccc1Cl	-1.37%
CCO[C@H]1OC(C(=O)N2CCCCCCC2)=C[C@@H](c2ccc(C(F)(F)F)cc2)[C@@H]1CCCO	1.06%
Cc1ccc(S(=O)(=O)NCC(=O)N/N=C/c2ccc(Cl)cc2)cc1	-0.814%
Cc1cccc(C(=O)NCC(=O)OCC(=O)NC2CCCCCCC2)c1	-1.42%
COCCNC(=S)N(CCc1c(C)[nH]c2ccccc12)Cc1ccco1	-1.09%
